# Assay outcomes deposited in PubChem BioAssay by several laboratories.
# A selection: hits, their analogues and other compounds. The true share with any hit is near 3.3%.
# Smad3 inh: inhibitors of human Smad3 transcription factor binding; TR-FRET Smad3/Dy647-FoxH1 peptide binding, europium anti-His; AID 630; hit rate 0.29% among 88,000; inhibition, % at 25 µM; P84022;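 active = compounds that reduce the energy-transfer binding signal between the protein and its labelled peptide by more than half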;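 also: 0% = Smad3 plus labelled peptide maximal FRET and 100% = peptide-only background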
# PLK1 kinase inh: PLK1 (human) kinase inhibition; hit rate 0.53% among 97,000; recombinant PLK1 kinase, TR-FRET peptide phosphorylation; P53350; inhibition, % at 10 µM;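 active = inhibition of 50% or more in the single-concentration screen; inactive = inhibition below 50%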;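 also: 0% = DMSO max control and 100% = H-89 dihydrochloride min control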
# ERb coact inh: ER-beta (human) coactivator binding inhibition; Q92731; TR-FRET ER-beta LBD / SRC1-Cy5 peptide binding; receptor agonist-loaded with 1 µM estradiol; inhibition, % at 25.6 µM; hit rate 1.3% among 86,000; AID 633;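 active = compounds whose percent inhibition of the receptor-coactivator binding signal exceeds about 50% in the single-dose screen, limit read from the data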;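 also: 0% = receptor plus peptide wells without compound and 100% = peptide-only wells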
# ERa coact pot: enhances coactivator binding to human estrogen receptor alpha | TR-FRET ERalpha-LBD/SRC-Cy5 coactivator binding, 2 h; 100 = basal binding, no effect | P03372 | hit rate 1.3% among 86,000 | coactivator binding (% of control), % at 25.6 µM | AID 639; in the data active = activity above about 200%;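 also: binding measured in presence of low estradiol as agonist stimulus; 0% = peptide alone without receptor and 100% = receptor with peptide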
# Target sequence (P03372 whole entry, looked up, the tested form may be a part): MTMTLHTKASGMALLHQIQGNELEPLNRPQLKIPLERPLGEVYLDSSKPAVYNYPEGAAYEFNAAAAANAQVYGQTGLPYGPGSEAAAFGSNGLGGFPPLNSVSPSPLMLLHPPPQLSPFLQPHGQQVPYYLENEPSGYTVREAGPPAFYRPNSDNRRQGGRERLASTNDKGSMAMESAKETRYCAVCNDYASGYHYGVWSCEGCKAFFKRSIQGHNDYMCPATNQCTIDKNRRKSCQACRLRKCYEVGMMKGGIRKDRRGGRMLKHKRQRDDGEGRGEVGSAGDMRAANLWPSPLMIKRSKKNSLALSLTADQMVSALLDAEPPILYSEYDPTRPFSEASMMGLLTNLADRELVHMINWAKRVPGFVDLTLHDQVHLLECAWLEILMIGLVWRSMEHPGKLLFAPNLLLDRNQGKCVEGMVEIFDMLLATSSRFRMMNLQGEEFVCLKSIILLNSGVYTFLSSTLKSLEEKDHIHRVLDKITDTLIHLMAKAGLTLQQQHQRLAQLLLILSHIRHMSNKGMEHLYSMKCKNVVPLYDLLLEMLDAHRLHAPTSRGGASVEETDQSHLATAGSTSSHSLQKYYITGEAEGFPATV
# ERa SRC1 inh: ER-alpha (human) coactivator binding inhibition; P03372; TR-FRET ER-alpha LBD / SRC-1 peptide, estradiol-bound; inhibition, % at 25.6 µM; hit rate 1.7% among 86,000; in the data active = inhibition above about 50%;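 also: 0% = receptor plus peptide control and 100% = peptide only without receptor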
# Plk1 PBD FP: Plk1 (human) PBD binding inhibition. P53350. Plk1 PBD phosphopeptide binding, fluorescence polarization. inhibition, %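 (tested at about 20 µM)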. hit rate 0.13% among 97,000; in the data active = inhibition above about 34%, passing the limit was not always enough
# * marks the source's active call; other numbers are inactive results; · = no result given; [ ] = dose if it differs, or a comment.
SMILES,Smad3 inh,PLK1 kinase inh,ERb coact inh,ERa coact pot,ERa SRC1 inh,Plk1 PBD FP
C[C@H](CCC(=O)O)[C@@H]1CC[C@@H]2[C@H]3CC[C@@H]4C[C@H](O)CC[C@@]4(C)[C@@H]3CC[C@]21C,5,·,·,·,·,·
COC(=O)C1C(O)=C(C=NC2CCCCC2)C(=O)CC1(C)C (stereo not given),-2,-5,-5,100,1,17
CCOC(=O)Cn1c2ccc(OC)cc2c2nc3ccccc3nc21,8,0,29,279*,46,-26
O=C(Nc1ccc(-c2nc3cccnc3s2)cc1)c1ccco1,-6,·,41,156,56*[fluorescence artefact?],·
C[C@]12CC[C@@H]3c4ccc(OC(=O)c5ccccc5)cc4CC[C@H]3[C@@H]1CC[C@@H]2O,0,·,-1,298*,-7,·
COc1cc(-c2nc(-c3ccccc3)c(-c3cccs3)[nH]2)cc(OC)c1O,-12,0,12,34,9,0
O=c1cc(CSc2nnnn2-c2ccccc2)nc(Nc2ccc(F)cc2)[nH]1,2,-4,32,373*,53*,-10
CC(C)C(O)P(=O)(OCc1ccccc1)c1ccc(N(C)C)cc1 (stereo not given),-5,1,16,51,52*[fluorescence artefact?],-11
COc1ccc(S(=O)(=O)N2CCC(C(=O)NCC3CCCO3)CC2)cc1C (stereo not given),-2,-7,-3,115,-7,-9
CCOC(=O)C1CCN(S(=O)(=O)Cc2ccccc2)C1=O (stereo not given),0,0,68*[fluorescence artefact?],116,-8,0
Cc1cc(C)c(NC(=O)c2cc3c(nc4sccn43)s2)c(C)c1,-8,-21,55*[fluorescence artefact?],34,86*[fluorescence artefact?],-1
CNC(=O)CC(C(=O)O)c1ccc(OC(C)C)cc1 (stereo not given),-10,-10,18,93,11,3
O=c1[nH]c2cc3c(cc2cc1C(c1nnnn1Cc1ccccc1)N1CCCc2ccccc21)OCO3 (stereo not given),-12,-16,30,151,56*[fluorescence artefact?],-1
COC(=O)COC(=O)c1ccc(Oc2nc(OC)nc(N(C)C)n2)cc1,-13,-16,5,97,-1,-37
O=C1CC(N2CCN(c3ccc(C(=O)c4ccc(F)cc4)cc3)CC2)C(=O)N1 (stereo not given),11,0,5,221*,-4,-23
CCOC(=O)c1cc2sc(C)cc2n1CC(=O)NCCc1ccccc1,-209,-14,-10,932*[fluorescence artefact?],-41,-11
Cc1ccc(C)c2[nH]c(=O)c(C(c3nnnn3Cc3ccccc3)N3CCc4ccccc4C3)cc12 (stereo not given),5,-15,50,294*[fluorescence artefact?],51*[fluorescence artefact?],-13
Cc1nnc(N2C(=O)c3oc4ccccc4c(=O)c3C2c2ccco2)s1 (stereo not given),0,·,62*[fluorescence artefact?],58,50,·
Cn1c(CSCc2ccccc2)nnc1SCC(=O)Nc1nccs1,15,56*,-4,95,6,-2
O=c1[nH][nH]c(=S)c(=O)[nH]1,52*,·,·,·,·,·
Cc1ccc(S(=O)(=O)O[C@H]2C[C@@H](C(C)(C)C)CC[C@@H]2c2ccccc2)cc1,3,·,·,·,·,·
O=C(CSc1nnc(-c2ccc(Cl)cc2)o1)N1CCN(c2ccccc2)CC1,3,·,54*,50,73*[fluorescence artefact?],·
Cc1ccc(-c2cc(-c3ccc4c(c3)OCO4)c(C#N)c(N)n2)o1,3,-8,27,18,82*[fluorescence artefact?],2
O=C(O)C1Nc2c(C(=O)N3CCOCC3)cccc2C2C=CCC12 (stereo not given),30,17,82*,20,70*,-1
CCN(c1ccccc1)S(=O)(=O)c1ccc2[nH]cc(C(=O)NCCOC)c(=O)c2c1,6,-3,22,46,50*,-1
SMILES,Smad3 inh,PLK1 kinase inh,ERb coact inh,ERa coact pot,ERa SRC1 inh,Plk1 PBD FP
Cc1ccc(-n2ncc3c2ncn2c(-c4ccncc4)nnc32)cc1,-3,·,31,89,66*[fluorescence artefact?],·
O=C(COc1ccc(Cl)cc1)Nc1ccc(N2CCN(C(=O)c3ccco3)CC2)cc1,·,-9,·,·,·,3
O=C(CCN1CCCCC1)N1CCc2c([nH]c3ccccc23)[C@H]1c1cccnc1,-8,·,·,·,·,·
CCOc1ccc(S(=O)(=O)N(C)CCO)cc1-c1nc2c(C(C)(C)C)nn(C)c2c(=O)[nH]1,-9,-3,4,96,3,-22
CCCCOC(=O)c1cc(-c2ccc(/C=N/n3cnnc3)o2)ccc1Cl,-2,-14,42,132,56*,10
COc1cc2cc(C(c3nnnn3C(C)(C)C)N3CCc4ccccc43)c(=O)[nH]c2cc1OC (stereo not given),0,-4,0,98,-7,-9
COc1ccc(-c2nnc(SCC(=O)c3cccs3)o2)cc1,17,·,18,120,10,·
Cc1ccc(C)c(C(=O)c2c(C)nc3sccn23)c1,3,-11,1,89,3,15
CCCc1cc2c(=O)c(-c3ccccn3)c(C)oc2cc1O,12,·,17,87,12,·
Clc1cccc(-c2nnc3sc(-c4ccc5c(c4)OCO5)nn23)c1,-1,·,44,199,55*,·
Cc1cc(C(=O)CSc2nnc(-c3ccco3)o2)c(C)n1Cc1ccco1,-29,-4,41,177,54*[fluorescence artefact?],21
O=C1NC(c2ccc(Br)cc2)Nc2sc3c(c21)CCC3 (stereo not given),1,1,64*,26,51*,-30
O=S(=O)(O)c1cc(S(=O)(=O)O)c2c(N=Nc3cccc4ccccc34)c(O)ccc2c1,85*,·,·,·,·,·
CCn1c(SCC(=O)c2ccc(CNC(C)=O)o2)nnc1-c1cccs1,7,-6,43,59,58*,-44
CN(CC(=O)O)Cc1c(O)c(Cl)cc(Cl)c1Cl,33,·,·,·,·,·
O=S(=O)(c1ccc(NC2CCCCC2)cc1)N1CCOCC1,2,-10,-3,74,27,-12
Cn1c(C(=O)NCCN2CCCCCC2)cc2c(=O)n(C)c3ccccc3c21,4,-3,35,178,72*[fluorescence artefact?],-5
c1cncc(-c2cc(-c3cc(-c4cccnc4)n[nH]3)[nH]n2)c1,8,·,·,·,·,·
Cc1cc(-c2cc(-c3ccc(Cl)cc3)nc(N)c2C#N)co1,-11,-3,28,50,51*[fluorescence artefact?],8
O=C(COc1ccc2ccccc2c1)Nc1cccc2cccnc12,-3,-8,7,129,-1,9
CC1(C)Cc2c(C#N)c(OCC(=O)c3ccc(Cl)cc3)nc(-c3ccco3)c2CO1,3,-13,-4,104,-10,-2
C[C@]12CCC(=O)C=C1CC[C@H]1[C@H]2C(=O)C[C@]2(C)C(CC(=O)O)=CC[C@@H]12,5,·,·,·,·,·
CCNc1ccc(Br)cc(C(=O)/C=C/c2ccc(Cl)cc2Cl)c1=O,0,-4,76*[fluorescence artefact?],101,85*[fluorescence artefact?],5
CSC1=NCCN1C(=O)COc1ccc2ccccc2c1,4,-16,-4,107,0,-1
O=C(Nc1ccncc1)C1c2ccccc2Oc2ccccc21,-11,2,9,102,98*[fluorescence artefact?],-19
